Experimental data taken from ChEMBL document CHEMBL5606460, “ASAP - DENV-2 NS2B-NS3 protease fluorescence single point” (2024).
The whole screen tested about 2,000 compounds, of which about 110 (5.5%) showed an effect of 50% or more. For the sample, strong results were picked, then their nearest neighbours and some compounds at random.

Biological target: Genome polyprotein (dengue virus type 2) (UniProt P29990)

Compound: N[C@@H]1CCCC[C@H]1C(=O)Nc1cccc2cccnc12
- inhibition (Thailand/16681/1984, Concentration 49.95 uM, Number of replicates 2.0, Standard deviation 3.2838754106489776 %): -8.7%
- inhibition (Thailand/16681/1984, Concentration 99.9 uM, Number of replicates 2.0, Standard deviation 3.148144351005342 %): -7.2%

Compound: Nc1nccc2cc(Br)ccc12
- inhibition (Thailand/16681/1984, Concentration 49.95 uM, Number of replicates 2.0, Standard deviation 5.1898726049351325 %): -2.94%
- inhibition (Thailand/16681/1984, Concentration 99.9 uM, Number of replicates 2.0, Standard deviation 6.552121336877266 %): -2.95%

Compound: COc1ccc(Cl)c2sc(NC(=O)c3ccccc3NS(=O)(=O)c3ccc(Cl)cc3)nc12
- inhibition (Thailand/16681/1984, Concentration 198.0 uM, Number of replicates 2.0, Standard deviation 9.166560145189157 %): 8.28%

Compound: CC(C)Nc1nc2ccc(C(=O)Nc3nnc4cccnn34)cc2[nH]1
- inhibition (Thailand/16681/1984, Concentration 49.5 uM, Number of replicates 2.0, Standard deviation 0.47864102228875616 %): -2.54%
- inhibition (Thailand/16681/1984, Concentration 99.01 uM, Number of replicates 2.0, Standard deviation 0.9476878624230379 %): -0.35%
- inhibition (Thailand/16681/1984, Concentration 198.0 uM, Number of replicates 2.0, Standard deviation 0.5058242222917364 %): 4.68%

Compound: Cc1cc(CO)c2cccc(Cc3ccccc3NC(=O)CCC3CCNCC3)c2n1
- inhibition (Thailand/16681/1984, Concentration 49.95 uM, Number of replicates 2.0, Standard deviation 0.7055143046624119 %): -4.33%
- inhibition (Thailand/16681/1984, Concentration 99.9 uM, Number of replicates 2.0, Standard deviation 1.236554143481246 %): 6.21%

Compound: Cc1cc(CO)c2cccc(NCC3CCNCC3)c2n1
- inhibition (Thailand/16681/1984, Concentration 49.95 uM, Number of replicates 2.0, Standard deviation 0.8313641199663653 %): -6.22%
- inhibition (Thailand/16681/1984, Concentration 99.9 uM, Number of replicates 2.0, Standard deviation 1.3048073716258033 %): 0.772%

Compound: Cc1cc(CO)c2cccc(NC(=O)CCC3CCNCC3)c2n1
- inhibition (Thailand/16681/1984, Concentration 49.95 uM, Number of replicates 2.0, Standard deviation 0.01891415691253689 %): 99.7%
- inhibition (Thailand/16681/1984, Concentration 99.9 uM, Number of replicates 2.0, Standard deviation 0.03175377284289565 %): 99.6%

Compound: Cc1cc(CO)c2cccc(NC(=O)CC3CCNCC3)c2n1
- inhibition (Thailand/16681/1984, Concentration 49.95 uM, Number of replicates 2.0, Standard deviation 2.142909982415651 %): 8.3%
- inhibition (Thailand/16681/1984, Concentration 99.9 uM, Number of replicates 2.0, Standard deviation 0.2007188026491294 %): 53.9%

Compound: Cc1cc(CO)c2cccc(Cc3cccc(NC(=O)C[C@H]4CCCN4)c3)c2n1
- inhibition (Thailand/16681/1984, Concentration 49.95 uM, Number of replicates 2.0, Standard deviation 0.1263380443971036 %): -4.58%
- inhibition (Thailand/16681/1984, Concentration 99.9 uM, Number of replicates 2.0, Standard deviation 0.8674748654209231 %): -4.17%

Compound: Cc1cc(CO)c2cccc(NC(=O)Cc3c(C)c4c(=O)[nH]n(C)c4[nH]c3=O)c2n1
- inhibition (Thailand/16681/1984, Concentration 49.95 uM, Number of replicates 2.0, Standard deviation 1.6565788461475972 %): 17.7%
- inhibition (Thailand/16681/1984, Concentration 99.9 uM, Number of replicates 2.0, Standard deviation 1.9416844060600267 %): 32.2%

Compound: Cc1cc(CO)c2cccc(Cc3ccccc3NC(=O)Cc3c(C)c4c(=O)[nH]n(C)c4[nH]c3=O)c2n1
- inhibition (Thailand/16681/1984, Concentration 49.95 uM, Number of replicates 2.0, Standard deviation 2.5458058686723866 %): 22.5%
- inhibition (Thailand/16681/1984, Concentration 99.9 uM, Number of replicates 2.0, Standard deviation 1.6741240734205003 %): 45.5%

Compound: Cc1cc(CO)c2cccc(Cc3cccc(NC(=O)Cc4c(C)c5c(=O)[nH]n(C)c5[nH]c4=O)c3)c2n1
- inhibition (Thailand/16681/1984, Concentration 49.95 uM, Number of replicates 2.0, Standard deviation 0.9721935995806666 %): 38.4%
- inhibition (Thailand/16681/1984, Concentration 99.9 uM, Number of replicates 2.0, Standard deviation 1.6660426680996274 %): 65.6%

Compound: Cc1cc(CO)c2cccc(Cc3cccc(NC(=O)CNC4CC4)c3)c2n1
- inhibition (Thailand/16681/1984, Concentration 49.95 uM, Number of replicates 2.0, Standard deviation 1.5245757174015988 %): 0.182%
- inhibition (Thailand/16681/1984, Concentration 99.9 uM, Number of replicates 2.0, Standard deviation 1.8285218036822166 %): 7.46%

Compound: Cc1cc(CO)c2cccc(NC(=O)CC3CNC3)c2n1
- inhibition (Thailand/16681/1984, Concentration 49.95 uM, Number of replicates 2.0, Standard deviation 1.3762045228616064 %): 7.76%
- inhibition (Thailand/16681/1984, Concentration 99.9 uM, Number of replicates 2.0, Standard deviation 1.6376626661863318 %): 14.8%

Compound: Cc1cc(CO)c2cccc(Cc3cccc(NC(=O)CCC4CCNCC4)c3)c2n1
- inhibition (Thailand/16681/1984, Concentration 49.95 uM, Number of replicates 2.0, Standard deviation 1.9905342893580933 %): 36.1%
- inhibition (Thailand/16681/1984, Concentration 99.9 uM, Number of replicates 2.0, Standard deviation 0.13016565259146895 %): 90.2%

Compound: Cc1cc(CO)c2cccc(NC(=O)C[C@H]3CCCN3)c2n1
- inhibition (Thailand/16681/1984, Concentration 49.95 uM, Number of replicates 2.0, Standard deviation 1.87682580099837 %): 7.72%
- inhibition (Thailand/16681/1984, Concentration 99.9 uM, Number of replicates 2.0, Standard deviation 2.520000533440925 %): 13.9%

Compound: Cc1cc(N)c2cccc(Br)c2n1
- inhibition (Thailand/16681/1984, Concentration 49.95 uM, Number of replicates 2.0, Standard deviation 5.849609152234285 %): -8.02%
- inhibition (Thailand/16681/1984, Concentration 99.9 uM, Number of replicates 2.0, Standard deviation 5.75747614138947 %): -7.97%

Compound: Cc1cc(CO)c2cccc(Cc3ccccc3NC(=O)Cc3c[nH]c4ccccc34)c2n1
- inhibition (Thailand/16681/1984, Concentration 49.95 uM, Number of replicates 2.0, Standard deviation 1.1797806526631314 %): 5.6%
- inhibition (Thailand/16681/1984, Concentration 99.9 uM, Number of replicates 2.0, Standard deviation 0.9471475819719768 %): 13.1%

Compound: CNC(=O)c1cc(Cl)ccc1NS(=O)(=O)c1cc(Cl)cc(C(=O)NC)c1OC
- inhibition (Thailand/16681/1984, Concentration 49.5 uM, Number of replicates 2.0, Standard deviation 3.5107220562143744 %): -1.24%
- inhibition (Thailand/16681/1984, Concentration 99.01 uM, Number of replicates 2.0, Standard deviation 4.644293157051252 %): 1.93%
- inhibition (Thailand/16681/1984, Concentration 198.0 uM, Number of replicates 2.0, Standard deviation 3.3165321375743706 %): 8.2%

Compound: O=Cc1ccc(N2CCC(C(=O)Nc3ccc(F)cc3C(F)(F)F)CC2)cc1
- inhibition (Thailand/16681/1984, Concentration 25.0 uM, Number of replicates 1.0): 12.5%

Compound: O=C(O)c1cnn(C2CCN(C(=O)c3ccnc4[nH]cnc34)CC2)c1
- inhibition (Thailand/16681/1984, Concentration 49.5 uM, Number of replicates 2.0, Standard deviation 1.214191700010942 %): -2.48%
- inhibition (Thailand/16681/1984, Concentration 99.01 uM, Number of replicates 2.0, Standard deviation 1.7130868961137902 %): -2.88%
- inhibition (Thailand/16681/1984, Concentration 198.0 uM, Number of replicates 2.0, Standard deviation 1.3863533153956358 %): -2.86%

Compound: COc1ccccc1OCCn1cc(C2CCNCC2)c(C)n1
- inhibition (Thailand/16681/1984, Concentration 49.5 uM, Number of replicates 2.0, Standard deviation 0.4008605306484476 %): -1.35%
- inhibition (Thailand/16681/1984, Concentration 99.01 uM, Number of replicates 2.0, Standard deviation 0.8515456477601485 %): 0.612%
- inhibition (Thailand/16681/1984, Concentration 198.0 uM, Number of replicates 2.0, Standard deviation 0.3007587308619815 %): 2.21%
